The values that follow come from PubChem BioAssay AID1851 (National Center for Advancing Translational Sciences (NCATS), 2009).

Where “and” joins values, the source holds several entries; their conditions need not be identical. Identical values can stand only once. The campaign covered roughly 16,000 compounds. About 5,800 (36%) were called active. Another 23% or so got no clear call; they are omitted. Calls follow the shape of the dose curve; as a rule, active = well fitted curve in the direction sought with a large enough effect; inconclusive = small, poorly fitted or top-dose-only effect, or effect the other way; inactive = no such curve, though single readings can be large or run the other way. The list shows a part of the results.

As usually defined, the AC50 is the midpoint of the concentration-response curve, whichever way the signal moves.
% is scaled to controls: 0 for no effect and ±100 for the full control effect.

The target of this assay is Cytochrome P450 2C19 (Homo sapiens) (UniProt P33261). As to the kind of experiment: Cytochrome panel assay with activity outcomes. The settings on record: recombinant CYP, pro-luciferin dealkylation, luminescence, p450-cyp2c19; series mostly up to 57.1 µM.
Chain of Cytochrome P450 2C19 (Homo sapiens) (P33261 whole entry, looked up): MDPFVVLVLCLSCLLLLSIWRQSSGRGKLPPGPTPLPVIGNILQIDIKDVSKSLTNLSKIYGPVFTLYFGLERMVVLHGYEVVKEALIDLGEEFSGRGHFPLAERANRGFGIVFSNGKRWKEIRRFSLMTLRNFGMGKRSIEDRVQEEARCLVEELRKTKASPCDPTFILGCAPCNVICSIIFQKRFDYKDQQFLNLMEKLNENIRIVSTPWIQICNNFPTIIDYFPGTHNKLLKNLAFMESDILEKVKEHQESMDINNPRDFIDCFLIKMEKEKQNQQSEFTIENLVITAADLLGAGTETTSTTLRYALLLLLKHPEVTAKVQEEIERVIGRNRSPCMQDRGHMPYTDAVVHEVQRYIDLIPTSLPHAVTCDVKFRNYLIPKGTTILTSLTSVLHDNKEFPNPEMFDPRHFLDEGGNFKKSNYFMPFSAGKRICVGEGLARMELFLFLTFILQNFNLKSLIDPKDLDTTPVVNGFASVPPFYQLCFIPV
Consider `NC(=O)c1nn(-c2ccccc2)c(=O)cc1O`, for which the AC50 entry was “inactive”.

With `COc1cc(OC)c(OC)cc1C=NCC1(c2ccccc2)CCCC1`, the AC50 result is “inactive”.

Consider `O=C(CCc1ccccc1)NNC(=O)c1ccco1`, for which the AC50 entry was “inactive”.

For `CCc1ccc(OCC(=O)NC(=S)Nc2ccc(F)cc2)c(Br)c1`, the AC50 is 8.91 µM (active).

Regarding `CC1Cc2ccccc2N1C(=O)CN1C(=O)COc2ccccc21` (centres undefined), the AC50 was 3.16 µM (active).

Consider `CN1CCN(CCCBr)CC1`, for which the activity, negative = inhibition was 39.1% [at 11.4 µM] (inactive).

Take `CCOC(=O)CSc1nnc(CSc2nc3sc4c(c3c(=O)[nH]2)CCCC4)n1-c1ccccc1`: the AC50 is 2.51 µM (active).

Consider `O=[N+]([O-])c1ccc(Cl)c(/C=N/N2CCN(Cc3ccccc3)CC2)c1`, for which the AC50 is 17.8 µM (active).

Consider `CCNc1ncc2nc(-c3ccc(Cl)cc3)c(=O)n(C3CC3)c2n1`, for which the AC50 entry was “inactive”.

In the case of `CCCn1cnc2c1c(=O)n(CCCCC(C)=O)c(=O)n2C`, the AC50 result was “inactive”.

For `Cc1ccc(S(=O)(=O)N[C@H]2COC(=O)CC=C[C@@H](C)[C@H]3C=C[C@H](O)[C@@H](COC(=O)CC=C[C@H]2C)O3)cc1`, the activity, negative = inhibition was 14.2% [at 11.4 µM] (inactive) and 5.29% [at 11.4 µM] (inactive).

Take `Cc1cc(C)n(-c2nc3ccccc3c(=O)n2OCc2ccc(Cl)cc2)n1`: the AC50 is 0.398 µM (active).

As to `CN(C)C(=O)c1ccc(-c2nccc(NCc3cccnc3)n2)cc1`, the AC50 result was “inactive”.

For the compound `CN(C)c1ncc2nc(-c3cccs3)c(=O)n(CCc3ccccc3)c2n1`, the AC50 entry was “inactive”.

On to `O=C(O)CC[C@]1(C(=O)O)CCC(=O)c2ccccc21`, for which the activity, negative = inhibition is 22.5% [at 11.4 µM] (inactive).

For the compound `O=c1c2ccccc2c(-c2ccccc2)nn1Cc1ccc(Cl)cc1`, the AC50 is 1.12 µM (active).

Consider `O=S(=O)(Nc1ccc(Cc2ccncc2)cc1)c1ccc(Br)cc1`, for which the AC50 is 0.0224 µM (active).

As to `Cc1cccc(NC(=O)NNC(=O)c2cc(-c3ccccc3Cl)nc3ccccc23)c1`, the AC50 was 3.16 µM (active).

Consider `COc1ccccc1CNC(=O)C/C(C)=N/NC(=O)Cc1ccccc1`, for which the AC50 entry is “inactive”.

On to `c1ccc(-c2nnc(SCc3nc4ccccc4[nH]3)n2Cc2ccco2)cc1`, for which the AC50 is 2.51 µM (active).

In the case of `COc1ccccc1NC(=O)Nc1nnc(-c2ccco2)s1`, the AC50 was 1.78 µM (active).

On to `N=C1CCC[C@@H]1C(=S)SCCC(N)=O`, for which the activity, negative = inhibition is -14.4% [at 11.4 µM] (inactive).

Take `C[C@@H](O)[C@H]1C(=O)N2C(C(=O)O)=C(S[C@@H]3CN[C@H](C(=O)N(C)C)C3)[C@H](C)[C@H]12`: the AC50 result was “inactive”.

`Cc1sc(NC(=O)c2ccco2)c(C(c2cccnc2)N2CCN(C)CC2)c1C` (centres undefined): the AC50 was 20 µM (active).

With `CC(C)Cn1c(=O)n(C)c(=O)c2[nH]cnc21`, the AC50 result was “inactive”.

Take `Cc1nnc(NS(=O)(=O)c2ccc(N)cc2)s1`: the AC50 result was “inactive”.

`NCCSS(=O)(=O)CCN`: the activity, negative = inhibition is 4.15% [at 11.4 µM] (inactive).

Take `CC(C)Nc1nc(Oc2ccc(Cl)cc2)cc(C(F)(F)F)n1`: the AC50 is 10 µM (active).

Turning to `O=C1N=C(N2CCC(Cc3ccccc3)CC2)S/C1=C/c1cn[nH]c1-c1ccccc1`, the AC50 is 3.55 µM (active).

For `Cc1ncc(CO)c(CO)c1O`, the AC50 entry was “inactive”.

In the case of `COc1ccc(OC)c2[nH]c(=O)c(CCNC(=O)C3CCCCC3)cc12`, the AC50 is 10 µM (active).

Consider `Cc1ccc(-[n+]2cc(=O)o[nH]2)cc1`, for which the activity, negative = inhibition is -19.9% [at 11.4 µM] (inactive).

For the compound `CSc1nsc(SCc2ccc(Cl)cc2)n1`, the AC50 was 0.447 µM (active).

`Oc1ccc(/C=N/NC(=S)NCc2ccco2)cc1`: the AC50 was 10 µM (active).

In the case of `CCn1c(SCc2nc3ccccc3[nH]2)nnc1-c1ccc(OC)cc1`, the AC50 was 2.51 µM (active).

Take `COc1ccccc1/C=C/C=N/N1CCN(Cc2cccc3ccccc23)CC1`: the concentration at half-maximal activity (AC50) is 14.1 µM (active).

With `COc1ccc(C2=CSC(/N=C/c3ccc(F)cc3)=NN2)cc1`, the concentration at half-maximal activity (AC50) is 17.8 µM (active).

Take `Cc1ccccc1-c1cncnc1NCc1cccs1`: the AC50 was 0.794 µM (active).

Take `CNC(=S)N1CCN(c2ccccc2OC)CC1`: the AC50 is 7.08 µM (active).

On to `C/C(CCC(=O)OC[C@@H]1O[C@H](C#Cc2ccccc2)C=C[C@@H]1Oc1ccc(C)cc1)=N/OC[C@@H](O)COCc1ccco1`, for which the activity, negative = inhibition was -32.2% [at 11.4 µM] (inactive).

For `O=C(CSC1=NCCS1)N1CCN(c2ccc(Cl)cc2)CC1`, the AC50 is 3.55 µM (active).

As for `C/C(CC/C(C)=N/O)=N/O`, the activity, negative = inhibition was 6.8% [at 11.4 µM] (inactive).

In the case of `O=C(C1CCCN(S(=O)(=O)c2cccc3nsnc23)C1)N1CC=C(c2ccccc2)CC1` (centres undefined), the AC50 was 2.51 µM (active).

Consider `N/C(=N\OC(=O)c1cc(-c2ccccc2)nc2ccccc12)c1ccc(Cl)cc1`, for which the AC50 is 7.94 µM (active).

For `CCn1c(CC(=O)Nc2ccc(C)cc2)nnc1SCC(=O)Nc1nc(C)cs1`, the AC50 result was “inactive”.

On to `CN=C(NC#N)NCCSC[C@H]1N=CN=C1C`, for which the activity, negative = inhibition was -24.8% [at 25.6 µM] (inactive).

For the compound `COc1cc(Cl)c(CC(=O)c2c[nH]c3ccccc23)cc1OC`, the AC50 is 1 µM (active).

In the case of `C[C@]12CC[C@H]3c4ccc(O)cc4CC[C@@H]3[C@H]1C/C(=N/O)[C@H]2O`, the activity, negative = inhibition is 27.1% [at 11.4 µM] (inactive).

For the compound `CC(C)(C)OC(=O)N1CCCC1C(=O)NCCc1ccccc1` (centres undefined), the AC50 is 6.31 µM (active).

In the case of `Oc1ccc(C2Nc3cccc4cccc(c34)N2)c(O)c1`, the AC50 was 5.62 µM (active).

In the case of `CCOc1c2ccc(C(=O)NC3CCCc4ccccc43)cc2nn1C` (centres undefined), the AC50 entry is “inactive”.

`CCCOc1ccc(C(=O)NNC(=S)NC(=O)c2cc(-c3ccccc3)nc3ccccc23)cc1`: the AC50 entry is “inactive”.

Turning to `C=CCn1c(NCc2ccccc2)nc2ccccc21`, the concentration at half-maximal activity (AC50) was 3.16 µM (active).

On to `CC(=O)NCCNc1cc(-c2ccccc2C)ncn1`, for which the AC50 entry is “inactive”.

Consider `Cc1ccccc1S(=O)(=O)Oc1ccccc1C(=O)Oc1ccccc1`, for which the AC50 was 1.78 µM (active).

As for `CC(C)(C)NC[C@H](O)COc1cccc2[nH]c(=O)[nH]c12`, the AC50 result is “inactive”.

As to `COc1ccc2[nH]cc(CCNc3ccnc(-c4ccccc4C(F)(F)F)n3)c2c1`, the AC50 was 25.1 µM (active).

For the compound `CCN(CC)C(=O)Cn1cnc([N+](=O)[O-])n1`, the AC50 entry is “inactive”.

In the case of `COc1ccc(NC(=O)N2CC[C@@]3(CCCN(C(C)=O)C3)C2)cc1`, the AC50 entry is “inactive”.

Take `CCN1C(=O)[C@H]2[C@H]3[C@H](O)[C@H](O)C/C(=N/NC(=O)OCc4ccccc4)[C@@H]3CC[C@@H]2C1=O`: the activity, negative = inhibition was 36.5% [at 11.4 µM] (inactive).

As for `CC(C)[C@@H]1[C@H]2CC[C@H](C2)[C@H]1N`, the AC50 result was “inactive”.

Turning to `CC(C)Cn1c(-c2nn(C)cc2Cl)n[nH]c1=S`, the AC50 is 15.8 µM (active).

`CC(C)CO/N=C1/C[C@@H](O)[C@@H](O)[C@@H]2[C@@H]3C(=O)N([C@@H](C)c4ccccc4)C(=O)[C@H]3CC[C@H]12`: the activity, negative = inhibition was -12.9% [at 11.4 µM] (inactive).

With `OC[C@H]1O[C@H](n2cnc3c(NC4CCCC4)nc(Cl)nc32)[C@@H](O)[C@@H]1O`, the AC50 entry is “inactive”.

Consider `O=c1c2ccccc2nc(SCc2ccccc2Cl)n1Cc1ccccc1`, for which the AC50 is 2.82 µM (active).

For `COCCCNC(=O)/C=C/c1ccc(Cl)cc1`, the AC50 entry is “inactive”.

On to `Cc1cc(C)c(S(=O)(=O)N2CCCCC2)c(C)c1N(C)S(=O)(=O)c1ccccc1`, for which the AC50 is 2.51 µM (active).

`c1ccc2c(c1)ncn2-c1ncnc2sc3c(c12)CCCC3`: the AC50 was 8.91 µM (active).

Regarding `CCCSc1nc(SCC(=O)NCc2ccccc2)c2c3c(sc2n1)COC(C)(CC)C3` (centres undefined), the AC50 was 11.2 µM (active).

On to `Oc1ccc(Cl)cc1C=Nc1cnc2ccccc2c1`, for which the activity, negative = inhibition is -4.43% [at 11.4 µM] (inactive).

Turning to `CCOC(=O)c1[nH]c(C)c(/C(O)=C2\C(=O)C(=O)N(CCN3CCOCC3)C2c2cccs2)c1C` (centres undefined), the AC50 is 8.91 µM (active).

Take `COc1ccc2cc(C)c3nnc(SCC(=O)Nc4nc(-c5ccccc5)cs4)n3c2c1`: the AC50 was 5.01 µM (active).

Regarding `CC(C)(C)NCC[C@@H](O)c1cc(C(F)(F)F)nc2c(C(F)(F)F)cccc12`, the activity, negative = inhibition is -11% [at 11.4 µM] (inactive).

For `NC[C@@H]1O[C@H](O[C@@H]2[C@H](O[C@@H]3O[C@H](CO)[C@@H](COC[C@H]4O[C@@H](CN)[C@@H](O)[C@@H](O)[C@@H]4N)[C@@H]3O)[C@@H](O)[C@@H](N)C[C@H]2N)[C@@H](N)[C@H](O)[C@@H]1O`, the AC50 entry was “inactive”.

For `CN(Cc1ccccc1)Cn1ccnc1`, the AC50 was 2 µM (active).

As for `C[C@H](O/N=C1/[C@H]2O[C@@H]2[C@@H](O)[C@H]2[C@H]1CCn1c(=O)n(-c3ccccc3)c(=O)n12)c1cn([C@H]2COC[C@H]2O)nn1`, the activity, negative = inhibition was 42.5% [at 11.4 µM] (inactive).

As to `Cc1nnc(NC(=O)c2cccc(NC(=O)C(C)C)c2)s1`, the AC50 result was “inactive”.

For `COc1cc(NC(=S)NC(=O)c2c(OC)cccc2OC)ccc1NC(=O)c1cccs1`, the AC50 was 2 µM (active).

With `CCOC(=O)c1cc2sc(C)cc2n1CCCN1C(=O)c2ccccc2C1=O`, the half-maximal activity concentration (AC50) was 3.98 µM (active).

Consider `CCN1C(=O)[C@@H]2[C@H]3C(=CC[C@@H]2C1=O)C1(OCCCO1)[C@H]1O[C@@H]1[C@H]3O`, for which the AC50 was 1.58 µM (active).

As for `O=C(O)CC(c1ccccc1)n1cnnn1` (centres undefined), the AC50 entry is “inactive”.

With `N#Cc1c(-c2ccc3c(c2)OCO3)ccn2nc(-c3cccc(C(F)(F)F)c3)nc12`, the AC50 is 2.51 µM (active).

For `COc1ccc(C(=O)n2nc(-c3ccccc3)nc2SC)cc1`, the AC50 result was “inactive”.

For the compound `COc1cc(-c2nnc(COC(=O)c3c4c(nc5ccccc35)CCCC4)o2)cc(OC)c1OC`, the AC50 was 1.78 µM (active).

As for `C[C@@]1(C(NC(=O)Cc2ccccc2)c2ccc(-c3ccccc3)cc2)C[C@H]1C1CCCCC1` (some centres undefined), the AC50 result was “inactive”.

For `Cc1cc(C)cc(C(=N)c2ccccc2Cc2cccc3ccccc23)c1`, the AC50 was 1.58 µM (active).

In the case of `OCCN1CCN(C(=S)c2ccc(Br)cc2)CC1`, the AC50 was 4.47 µM (active).

As for `COc1ccc(-c2nc3cnc(N4CCN(C)CC4)nc3n(C3CC3)c2=O)cc1`, the AC50 result is “inactive”.

For the compound `COc1c(O)cc2c(c1O)[C@@H]1O[C@@H](CO)[C@@H](O)[C@@H](O)[C@@H]1OC2=O`, the AC50 entry was “inactive”.

Consider `CCCCSc1ccc2nc(-c3ccc(C#N)cc3)cn2c1`, for which the AC50 was 4.47 µM (active).

With `CCC/C=C(\CCC)C(NS(=O)(=O)c1ccccc1)c1ccc(C(F)(F)F)cc1` (centres undefined), the half-maximal activity concentration (AC50) is 7.94 µM (active).

As for `O=C(c1ccco1)N1CCC2(CCCN(c3ccccc3)C2)CC1`, the AC50 result is “inactive”.

Consider `O=C(O)C1(C(=O)O)CCN(S(=O)(=O)c2ccccc2)CC1`, for which the activity, negative = inhibition is 16.2% [at 11.4 µM] (inactive).

Turning to `COC(=O)C(NC(=O)c1ccccc1)=C1C=C(C)OC(C)=C1`, the AC50 result is “inactive”.
